From PubChem
Cruzain noTriton = inhibitors of Trypanosoma cruzi cruzain without detergent | P25779 | purified cruzain, Z-FR-AMC fluorescence, no detergent | Potency, µM, actives largely listed as inhibitors | 200,000 tested, 2.3% active; also: nearly all actives have a fitted effect of over 40% in size
Target sequence (P25779 123-467 limits assumed): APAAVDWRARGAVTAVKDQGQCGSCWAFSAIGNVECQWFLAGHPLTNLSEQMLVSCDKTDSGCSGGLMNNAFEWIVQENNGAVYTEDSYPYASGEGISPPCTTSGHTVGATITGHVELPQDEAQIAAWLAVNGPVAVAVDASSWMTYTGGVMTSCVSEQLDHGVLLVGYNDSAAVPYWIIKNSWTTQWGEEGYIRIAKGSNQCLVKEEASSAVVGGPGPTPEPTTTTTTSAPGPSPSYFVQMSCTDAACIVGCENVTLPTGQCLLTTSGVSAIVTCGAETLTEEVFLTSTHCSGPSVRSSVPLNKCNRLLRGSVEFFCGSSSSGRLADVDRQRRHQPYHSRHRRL
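Detergent-free condition (0.00005% Triton X-100) in acetate buffer pH 5.5 with DTT. 1.5 nM enzyme and compound were pre-mixed 15 min, then 2 uM Z-FR-AMC substrate added; reaction progress from fluorescence change between first and third reads (60 s).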
Cruzain inh Det = inhibitors of Trypanosoma cruzi cruzain with detergent; P25779; purified cruzain, Z-FR-AMC fluorescence, 0.01% Triton; Potency, µM, most hits filed as inhibitors; 200,000 tested, 0.43% active; AID 1478; also: nearly all actives have a fitted effect of over 40% in size
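Purified cruzain (1.5 nM final) was preincubated with compounds for 15 min at room temperature in 100 mM sodium acetate pH 5.5, 5 mM DTT, 0.01% Triton X-100. Reaction started with 2 uM Z-FR-AMC; AMC fluorescence change over 60 s gave activity.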
Large screens that a line does not name were inactive. Sampled rows, rich in hits. Any-hit rate of the full collection: about 2.4%. Calls follow the shape of the dose curve; as a rule, active = well fitted curve in the direction sought with a large enough effect; inconclusive = small, poorly fitted or top-dose-only effect, or another doubt; inactive = no such curve, though single readings can be large; an effect the other way counts as inactive or inconclusive.

O=C(NCc1ccc(Cl)cc1)c1cc2c(s1)-c1ccccc1SC2	none
O=C(Oc1ccc(OC(=O)c2ccco2)c(S(=O)(=O)c2ccc(Br)cc2)c1)c1ccco1	Cruzain noTriton 25.1µM
COc1ccc(N2C(=O)CCSC23C(=O)N(Cc2ccc(F)cc2)c2ccccc23)cc1 (stereo not drawn)	none
CC(C)C(NC(=O)OCc1ccccc1)C(=O)OCC(=O)N1CCCCC1 (stereo not drawn)	none
Cc1ccc(Nc2nc(Nc3ccc(C)cc3)nc(SC3=NCCS3)n2)cc1	Cruzain noTriton 25.1µM
Cc1cccn2c(=O)c3cc(C(=O)NCc4ccco4)c(=N)n(CCOCCO)c3nc12	none
CCc1ccc(CNC(=O)CCc2c(C)nn(-c3ccc(N4CCCCC4)nn3)c2C)cc1	none
CC(=O)c1ccc(Nc2nc3c(S(=O)(=O)c4ccccc4)nnn3c3ccc(Cl)cc23)cc1	none
COC(=O)c1scc(-c2ccc(C)cc2)c1S(=O)(=O)N1CCN(c2cccc(Cl)c2)CC1	Cruzain noTriton inconclusive
CCOC(=O)c1cnn(-c2nc(SC)nc3sc4c(c23)CCC4)c1N	Cruzain noTriton 7.9µM
Cc1c(/C=C2\SC(=O)N(CC(=O)Nc3ccc4c(c3)OCO4)C2=O)c2ccccc2n1C	Cruzain noTriton inconclusive
COc1ccc(N2CCN(CCCNC(=O)c3nnc(Cc4ccc(F)cc4)o3)CC2)cc1	none
Cc1cc2oc(=O)cc(-c3ccccc3)c2c(C)c1-c1sccc1C=O	Cruzain noTriton inconclusive
Cc1cc(C)c(/C=C/c2onc(C)c2S(=O)(=O)N2CCC(C(=O)N3CCN(c4ccccc4)CC3)CC2)c(C)c1	none
COc1cccc(CSc2nc3sc(C)c(C)c3c(=O)n2Cc2ccco2)c1	Cruzain noTriton 25.1µM
CCCCOC(=O)c1ccc(NC(=O)C2(c3cccs3)CCOCC2)cc1	Cruzain noTriton inconclusive
Cc1cccc(C2=NN(c3ccc(Br)cc3)[C@@H](C(=O)N3CCOC3=O)[C@@H]2c2ccc(Cl)cc2)c1	Cruzain noTriton 8.91µM
CCCCOc1ccccc1NC(=O)CC1Nc2ccccc2NC1=O (stereo not drawn)	Cruzain noTriton 25µM
CCOC(=O)c1cc(-c2ccccc2)sc1NC(=S)Nc1cc(C)ccn1	Cruzain noTriton 12.6µM
CN(C)Cc1cc(Cl)c(O)c(CN(C)C)c1	none
O=C(NCCc1ccccc1)c1ccc2nc(-c3ccco3)c(-c3ccco3)nc2c1	Cruzain noTriton inconclusive, Cruzain inh Det 16µM
COc1cc(Cl)c(C)cc1Nc1nc2ccccc2c2nnc(C)n12	none
CC(C)=CCNc1ncnc2c1c(C#N)cn2[C@H]1O[C@@H](CO)[C@@H](O)[C@@H]1O	none
O=C(CSc1nnc(SCc2cccc3ccccc23)s1)N/N=C/c1c[nH]c2ccccc12	none
Cn1c(=O)c2c(nc(NCc3ccccc3)n2Cc2ccc(Cl)c(Cl)c2)n(C)c1=O	none
CCOc1ccc(N=C2NC(=O)S/C2=C\c2ccc(Cl)cc2)cc1	Cruzain noTriton 4µM
O=C1OC(c2ccc(O)c(-c3ccccc3)c2)(c2ccc(O)c(-c3ccccc3)c2)c2c(Cl)c(Cl)c(Cl)c(Cl)c21	none
Nc1ccc2nc(-c3cc(Cl)c(N)c(Cl)c3)[nH]c2c1	Cruzain noTriton 15.8µM, Cruzain inh Det inconclusive
CCOc1ccccc1NC(=O)C1CCN(S(=O)(=O)c2ccc3[nH]c(=O)oc3c2)CC1	none
COCCn1c(=O)c(-c2cccs2)nc2cnc(OCc3ccccc3)nc21	none
Brc1ccc(/C=C/C=N/Nc2nc3ccccc3s2)cc1	Cruzain noTriton 4µM
Cc1ccc2nc(Cl)c3cc(C(=O)NC4CCCCC4)sc3c2c1	none
O=C(Nc1ccccc1)c1cccc2c(=O)c3c([nH]c12)CCCC3	Cruzain noTriton inconclusive
[N-]=[N+]=CC(=O)CC[C@H](N)C(=O)O	none
COc1ccc(C2C=C(c3ccc(F)cc3)Nc3nc(-c4ccc(Cl)cc4)nn32)cc1 (stereo not drawn)	none
Cc1cccc(NC(=O)c2cc(-c3ccc(C)s3)nc3ccccc23)n1	Cruzain noTriton 20µM
COc1ccccc1NS(=O)(=O)c1cc(NC(=O)/C=C/c2cccs2)ccc1N1CCOCC1	Cruzain noTriton 25µM
Cc1ccc(CNC(=O)c2ccc3c(c2)c(C)c(C)n3Cc2ccc(Cl)cc2)o1	Cruzain noTriton inconclusive
Cc1cc(C)nc(SCC(=O)N/N=C\C(Br)=C\c2ccccc2)n1	none
Cc1ccc(S(=O)(=O)c2nc(S(=O)(=O)c3ccccc3)sc2NCCCOC(C)C)cc1	none
Cc1nnc(N2CCCC(C(=O)NCc3ccccc3F)C2)c2nn(-c3ccc(Cl)cc3)c(C)c12 (stereo not drawn)	none
Cc1ccc(C(=O)NCCC(C)C)cc1NC(=O)c1nsc2ccccc12	none
COC(=O)c1scc(-c2ccc(C)cc2)c1S(=O)(=O)Nc1cc(C)c(Cl)cc1OC	none
COc1ccccc1NC(=O)CSc1ncc2c(n1)-c1cc(Cl)ccc1N(Cc1ccccc1)S2(=O)=O	Cruzain noTriton 6.31µM
Cc1ccc(C2Nc3cccc4cccc(c34)N2)s1	Cruzain noTriton 20µM
O=[N+]([O-])c1cc(S(=O)(=O)N2CCCC2)ccc1N/N=C1/CCCc2ccccc21	Cruzain noTriton 16µM
CCCNC(=O)c1c(NC(=O)C2COc3ccccc3O2)sc2c1CCCC2 (stereo not drawn)	Cruzain noTriton 20µM
Cc1cccc(-c2nc(SCCCOc3ccccc3Cl)n3[nH]c(=O)cc3n2)c1	Cruzain noTriton 16µM
O=C(NCc1ccccc1)C(=O)NCC(c1ccc2c(c1)OCO2)N1CCOCC1 (stereo not drawn)	none
COc1ccc2c(C)c(CCC(=O)NCc3cccc(Cl)c3)c(=O)oc2c1	none
O=C(NC(=S)Nc1cc(-c2nc3ccccc3[nH]2)ccc1Cl)c1ccc2c(c1)OCO2	Cruzain noTriton 32µM, Cruzain inh Det 18µM
CCOC(=O)c1sc(Nc2nc3c(F)cccc3s2)cc1C	Cruzain noTriton 16µM
Cc1ccc(-n2c(=O)c3ccc(C(=O)NCc4ccccc4Cl)cc3n(CC(=O)Nc3cccc(F)c3)c2=O)cc1	none
O=C(N/N=C/c1cccc([N+](=O)[O-])c1)c1ccc(COc2ccccc2-c2ccccc2)cc1	Cruzain noTriton 20µM
COc1ccccc1NC(=O)c1sc(NC(=O)c2ccco2)c(C#N)c1C	none
COc1ccc2c(Sc3ccccc3)c(C(=O)NCCCN3CCCCC3)[nH]c2c1	none
Cn1cc(C(=O)N/N=C/C=C/c2ccccc2)ccc1=O	none
CCOC(=O)c1cc(-c2ccc(F)cc2)n(CCC(=O)Nc2nc3ccc(OC)cc3s2)c1C	none
CC(C)Cn1c(=O)c2sccc2n2c(CCCC(=O)Nc3ccc(Cl)cc3)nnc12	none
CCOc1ccc(C(=O)/C=C/Nc2ccc(S(=O)(=O)N=C(N)N)cc2)cc1	none
CCOC(=O)c1c(-c2ccccc2)oc2cc(Br)c(OCc3ccccc3)cc12	none
COc1cc2c(C(=O)N3CCN(c4cccc(C)c4)C(C)C3)cn(CC(C)C)c(=O)c2cc1OC (stereo not drawn)	Cruzain noTriton inconclusive
O=C(CCN1CCN(c2ccccc2F)CC1)Nc1ccccc1F	none
CC(=O)Oc1ccc(C(=O)[C@H]2[C@H]3C(=O)N(c4ccccc4)C(=O)[C@H]3[C@@H]3C=CC=NN32)cc1	none
Cc1ccc(C)c(-n2cc(-c3ccccc3)nc2SCC(=O)Nc2ccccc2)c1	Cruzain noTriton inconclusive
N/C(=N\OC(=O)c1ccc2ccccc2c1)c1ccc(Br)cc1	Cruzain noTriton 10µM
COc1ccc(N2C(=O)CC(Sc3ncn[nH]3)C2=O)c(OC)c1 (stereo not drawn)	Cruzain noTriton inconclusive
Cc1ccc(-n2ccn(CC(=O)c3ccc(F)cc3)c(=O)c2=O)cc1C	none
CCOc1cc(-c2nc(-c3ccc(-c4ccc(C)cc4)nc3OC)no2)cc(OCC)c1OCC	none
